One may read the AC50 as the midpoint of the concentration-response curve, whichever way the signal moves.

Inconclusive results are not listed. Active and inactive are the calls of the source. How the source made its calls: active means hit-call score of the fitted dose curve at least 0.9, where 1 is the maximum; inconclusive means response in the unintended direction; inactive means score below 0.9.

This assay is described as follows: CCTE_Deisenroth_AIME_384WELL_CTox_Active: Cytotoxicity Assessment (CTOX) in CCTE's 384-well Estrogen Receptor Transactivation Assay with AIME metabolic competence (metabolism positive), Deisenroth Lab (AID 2284037).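 Further: chemicals first conditioned 2 h by alginate-bound induced rat liver S9 before cells; activity means signal loss indicating cell death.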 As to the method:
CCTE_Deisenroth_AIME_384WELL (AIME metabolism assay) is a cell-based, single-readout assay that uses VM7Luc4E2, a human mammary gland/breast cell line, with measurements taken at 24 hour after chemical dosing in a 384-well plate.CCTE_Deisenroth_AIME_384WELL_CTox_Active is one of four assay components measured or calculated from the CCTE_Deisenroth_AIME_384WELL assay. It is designed to make measurements of a protease substrate, a type of viability indicator, as detected with substrate cleavage to a fluorescent probe in living cells.CCTE_Deisenroth_AIME_384WELL_CTox_Active is a component of the CCTE_Deisenroth_AIME_384WELL assay that measures the effect of retroftting the VM7Luc ERTA assay with the Alginate Immobolization of Metabolic Enzymes (AIME) metabolism method. AIME is optimized to impart phase I hepatic metabolism using phenobarbital/beta-naphthoflavone induced hepatic S9 from male Sprague Dawley rats. Parent chemicals are incubated for 2 hours in the AIME assay prior to transfer to the VM7Luc ERTA assay plate. […] This endpoint evaluates cytotoxicity in metabolism positive mode. Using a type of flourescent probe in VM7Luc cells, loss-of-signal activity can be used to understand loss of viability. This assay endpoint, CCTE_Deisenroth_AIME_384WELL_CTox_Active, was analyzed with bidirectional fitting in the ERTA assay.
The AIME procedure consists of a preparative "pre-stamping" step using a barium chloride/poly-L-lysine (PLL) solution followed by "stamping" the lid in alginate-hepatic S9 (metabolism positive) or alginate-water (metabolism negative) to form microspheres. Once stamping is completed, the AIME lids are placed in duplicate microplates (metabolism positive or negative) containing chemical solutions and incubated for two hours to facilitate metabolic reactions. The conditioned medium, containing parent chemical or metabolites, is then transferred to the cell-based VM7Luc Estrogen Receptor Transactivation Assay (ERTA) for 24 hours. A typical experimental design tests a 10-point concentration series (0.002 - 200 uM) for 8 compounds (96-well format) (Deisenroth 2020) or 32 compounds (384-well format) (Hopperstad 2022) in single technical replicate. AIME assay controls include trans-stilbene (bioactivated control) and ethylparaben (bioinactivated control). ERTA assay plate controls include 17-beta estradiol (positive control) and DMSO (solvent control). Experiments typically comprise a minimum of four experimental replicates (n=4).
With `CCCCCCCC/C=C\CCCCCCCC(=O)N(C)CC(=O)O`, the half-maximal activity concentration (AC50) was 124 µM (active). In the case of `CCOC(OCC)OCC`, the result was inactive. Take `CC(C)OC=O`: the outcome was inactive. With `CCCCOC(=O)C(C)O` (stereo not given), the molecule was classed as inactive.

Turning to `CCN=C1C=CC(=C(c2ccc(N(CC)CC)cc2)c2ccc(N(CC)CC)cc2)c2ccccc21`, the AC50 was 59.1 µM (active). Turning to `O=C(c1ccccc1)c1ccc(O)cc1O`, the call was inactive. As for `N#Cc1ccccc1O`, the molecule was classed as inactive.

On to `O=C1C=CC(=O)N1c1ccccc1`, for which the outcome was inactive. For the molecule `CC(=O)CCC(C)C`, the call was inactive.

As to `CC(C)(C)c1cc(Cc2cc(C(C)(C)C)c(O)c(C(C)(C)C)c2)cc(C(C)(C)C)c1O`, the result was inactive.

These data come from PubChem BioAssay (EPA / NIEHS).
